Measurements published in PubChem BioAssay AID651718 (The Scripps Research Institute Molecular Screening Center, 2012).
The whole screen tested about 360,000 compounds, of which about 2,700 (0.75%) were called active. The sample as a whole holds a higher share of actives than the screen did. A number with no mark means an inactive call. No stated cut-off is given here; in the data, active means inhibition above about 4.5%; inactive means the rest.

The compounds below were run on Methionine sulfoxide reductase A (Bos taurus) (assay: bovine MsrA enzyme inhibitors, primary screen, biochemical, absorbance, HTS (AID 651718;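 further: 0% = vehicle wells with enzyme and 100% = reference inhibitor wells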)). Conditions: purified bovine MsrA, absorbance read-out; at 15.5 µM; active compounds read high.
`O=C(/C=C/c1ccco1)NC(=S)N1CCCCC1` was tested, and the inhibition was 2.5%. `COc1ccc(CN2CCCC(C(=O)N3CCCCC3)C2)cc1` (configuration not stated) gave an inhibition of -0.76%. In the case of `C=CCN=C1NC(c2ccccc2)C(C(=O)OC)=C(C)N1Cc1ccc(C(F)(F)F)cc1` (configuration not stated), the inhibition is reported as -1.03%. For `Cc1ccc(N2CCN(C3=NC(=O)/C(=C\c4cccs4)S3)CC2)cc1`, the inhibition was 5.14% (active). `Cc1cc(C)nc(NC2=NCC(=O)N2c2ccc(Cl)cc2)n1` showed an inhibition of 3.92%. Work on `CC(C)=C1SC(N2CCN(c3ccc(C)c(Cl)c3)CC2)=NC1=O` yielded an inhibition of -1.4%. Work on `Cc1cc(C)c(S(=O)(=O)NCC(c2ccc3c(c2)OCO3)N2CCOCC2)c(C)c1` (configuration not stated) yielded an inhibition of -0.85%. With `COc1cc(OC)cc(C(=O)NCCSCc2ccc(Cl)cc2)c1` the inhibition was -2.11%. In the case of `CC(C)(C)c1ccc(S(=O)(=O)NCC2CCN(C(=O)C(=O)c3cc4ccccc4o3)CC2)cc1`, the inhibition is reported as 1.27%. `O=[N+]([O-])c1ccccc1/C=N/n1c(COc2ccccc2)n[nH]c1=S` gave an inhibition of 0.65%. Compound `COC(=O)C1=C(C)N(Cc2ccccc2C(F)(F)F)C(=NCc2ccc(C(F)(F)F)cc2)NC1c1ccc(F)cc1` (configuration not stated) has an inhibition of -2.62%. `CCOc1cc(/C=C2\SC(N3CCCC(C)C3)=NC2=O)ccc1O` (configuration not stated) showed an inhibition of 3.02%. Work on `C/C(=N\Nc1nc2ccccc2[nH]1)c1cccs1` yielded an inhibition of 4.27%. `Cc1cccc(-n2c(N)c(C(=O)N3CCN(C)CC3)sc2=S)c1` gave an inhibition of 2.37%. With `CSCc1nnc(NC(=O)c2ccc(S(=O)(=O)N3CCCCC3C)cc2)o1` (configuration not stated) the inhibition was -0.31%. `COC(=O)C1=C(C)NC(=S)NC1c1ccc(OC)cc1` (configuration not stated) was tested, and the inhibition was 0.87%. For `COc1cccc(C2/C(=C(/O)c3ccc(F)cc3)C(=O)C(=O)N2CCN(C)C)c1` (configuration not stated), the inhibition was 2.59%. In the case of `C[C@@H]1ON(C)[C@H]2C[C@H]3c4cc(N5CCOCC5)ccc4CCN3C[C@@H]12`, the inhibition is reported as -1.23%. Work on `COc1ccc(/C=C2/CCCc3ccccc3C2=O)cc1` yielded an inhibition of 0.69%. `O=C(NCC(c1ccco1)N1CCc2ccccc21)c1cccc(F)c1` (configuration not stated) gave an inhibition of -0.1%. `COC(=O)C1=C(C)N(Cc2ccc(C(F)(F)F)cc2)C(=NCc2ccccc2)NC1c1ccccc1C(F)(F)F` (configuration not stated) was tested, and the inhibition was 2.37%. `O=C(Nc1ccc(C(=O)O)cc1)/C(=C\c1ccccc1)NC(=O)c1ccc(Br)cc1` was tested, and the inhibition was -0.28%. For `Oc1ccc(/C=N/Nc2ccc(C(F)(F)F)cn2)cc1O`, the inhibition was 7.63% (active). `Cc1cc(C(=O)N/N=C/c2ccc(N3CCOCC3)cc2)c(C)o1` was tested, and the inhibition was 5.02% (active). In the case of `COc1ccccc1C(=O)N/C(=C/c1ccco1)C(=O)Nc1ccc(C(=O)O)cc1`, the inhibition is reported as 3.68%. In the case of `Cc1ccc(C)c(NC2=NCC(=O)N2c2ccc3c(c2)OCCO3)c1`, the inhibition is reported as 0%. In the case of `CCC(=O)Nc1c(S(=O)(=O)c2ccccc2)c2nc3ccccc3nc2n1Cc1ccccc1`, the inhibition is reported as 2.69%. `O=C(N/C(=C\c1ccc([N+](=O)[O-])cc1)C(=O)N1CCOCC1)c1cccc(Br)c1` was tested, and the inhibition was 2.94%. Work on `C/C(=N\Nc1ccccc1)c1cccs1` yielded an inhibition of -0.47%. `CCN(CC)CCCC(C)n1c2nc(=O)[nH]c(=O)c-2nc2cc(Cl)ccc21` (configuration not stated) was tested, and the inhibition was 14.4% (active). In the case of `COc1cccc(C2=CC(=O)C[C@H](c3ccc(F)cc3)C2)c1OC`, the inhibition is reported as 6.7% (active). `CN1C(=O)CN2CCc3ccccc3C2c2cc(Cl)ccc21` (configuration not stated) showed an inhibition of 1.04%. Compound `CCNC(=S)NNC(=O)c1ccc2ncccc2c1` has an inhibition of 0.98%. Work on `COc1ccccc1CC(=O)Nc1ccc(S(=O)(=O)N2CCCC2)cc1` yielded an inhibition of -0.82%. In the case of `COc1ccc(/C=C/C(=O)Nc2cccnc2)cc1OC`, the inhibition is reported as 5.32% (active). In the case of `CCn1cnc2scc(-c3ccc(C)c(C)c3)c2c1=O`, the inhibition is reported as 0.83%. For `CC(C)(C)OC(=O)N/N=C/c1ccc(C(=O)O)cc1`, the inhibition was 1.73%. `COC(=O)C1=C(C)N(Cc2ccc(F)cc2)C(=S)NC1c1cccc(Cl)c1` (configuration not stated) showed an inhibition of 0%. Work on `Cc1ccc(CSc2nsc(C)c2C#N)cc1` yielded an inhibition of 0.38%. For `COc1ccc(/C=C2\SC(=N)N(c3ccc(F)cc3)C2=O)cc1`, the inhibition was -0.72%. For `Cc1ccc(Nc2ccc(C(N)=O)cc2[N+](=O)[O-])cc1`, the inhibition was 11.1% (active). In the case of `O=[N+]([O-])c1ccccc1Nc1ccc(O)cc1`, the inhibition is reported as 2.41%. In the case of `COC(=O)c1cc2c(c3c4ccccc4n(S(=O)(=O)c4cccc(C)c4)c13)C(=O)N(Cc1ccccc1)C2`, the inhibition is reported as 0.16%. `CCCc1ccc(OCc2ccc(C(=O)N/N=C/c3cccc([N+](=O)[O-])c3)o2)c(OC)c1` gave an inhibition of 0.9%. With `CCOc1ccc2[nH]c(C(=O)N/N=C/c3cccc(OC)c3OC)cc2c1` the inhibition was 5.19% (active). For `O=C(O)c1ccccc1Cc1ccc(F)c2ccccc12`, the inhibition was 0.31%. In the case of `CC(=O)c1ccc(N2CCN(C(=O)c3ccc4nc[nH]c4c3)CC2)cc1`, the inhibition is reported as 4.75% (active). For `CCOC(=O)CNC(=O)N(C)[C@H]1C[C@H]2c3[nH]c4c(-c5ccc6c(c5)OCO6)cccc4c3CCN2C(=O)[C@H]1[C@H](C)O`, the inhibition was 0.91%. Work on `CC1=C(N2CCN(c3ncccn3)CC2)CCC1=O` yielded an inhibition of 0%. Work on `CN1CCNC(=O)C1CC(=O)NCCC1=CCCCC1` (configuration not stated) yielded an inhibition of 2.03%. In the case of `COC(=O)C1=C(C)N(Cc2cccc(C(F)(F)F)c2)C(=NCc2ccccc2)NC1c1ccc(Cl)cc1` (configuration not stated), the inhibition is reported as -1.08%. Compound `O=C(NNC(=S)NC(=O)c1cn(-c2ccccc2)nc1-c1ccccc1)c1ccncc1` has an inhibition of 2.54%. In the case of `CCOc1cccc(NC(=O)Cn2nc(-c3ccc4c(c3)OCCO4)ccc2=O)c1`, the inhibition is reported as -0.18%. With `COc1cccc2[nH]c(C(=O)NCCc3ccccc3)cc12` the inhibition was -0.25%. In the case of `CC(=O)Nc1ccc(/C=N/NC(=O)c2cccs2)cc1`, the inhibition is reported as 5.38% (active). Work on `O=C(OCc1cc2ccccc2[nH]c1=O)c1cccnc1` yielded an inhibition of -0.22%. For `CC(Nc1ccc([N+](=O)[O-])cc1[N+](=O)[O-])c1ccccc1` (configuration not stated), the inhibition was 35.6% (active). `CCN1C(=O)N[C@@H](CCc2ccccc2)C(C(=O)OC)=C1C` gave an inhibition of 0.27%. `Cc1cccc(CN2CCN(C3CN(Cc4cn(Cc5cc(C)cc(C)c5)nn4)S(=O)(=O)C3)CC2)c1` (configuration not stated) gave an inhibition of -0.09%. `CCC(C(=O)OC)n1cnc2scc(-c3ccc(C)cc3)c2c1=O` (configuration not stated) was tested, and the inhibition was 2.62%. For `O=C(NCc1ccccc1)[C@H]1CCCN1C(=O)[C@H]1CCCN1C(=O)c1cc(F)cc(F)c1`, the inhibition was 0.16%. In the case of `CC(C)Oc1c(Br)cc(Br)cc1/C=N/NC(N)=S`, the inhibition is reported as 6.79% (active). `Brc1cc(/C=N/n2cnnc2)oc1Br` showed an inhibition of 2.05%. With `Cc1ccc(C(=O)N/N=C/c2sc(=O)n(Cc3cccc(C(=O)O)c3)c2Cl)cc1` the inhibition was 6.02% (active). In the case of `CN(Cc1ccccc1)C(=O)[C@@H]1CCCN1C(=O)[C@@H]1CCCN1C(=O)c1c(F)cccc1F`, the inhibition is reported as 1.12%. For `CCOC(=O)C(=Cc1ccccc1)C(=O)c1ccccc1`, the inhibition was 0.49%. In the case of `CC(=O)c1sc2nc(SCC(=O)N3CCCCC3)[nH]c(=O)c2c1C`, the inhibition is reported as 6.38% (active). `CCOc1ccccc1/C=N/NC(=O)CNC(=O)COc1ccccc1` showed an inhibition of 0.86%. With `C/C(=N\Nc1ccc(S(N)(=O)=O)cc1[N+](=O)[O-])c1cccs1` the inhibition was 4.74% (active). In the case of `CSc1nnc(SCc2nc3sc(C(=O)O)c(C)c3c(=O)[nH]2)s1`, the inhibition is reported as 0%. For `CN(C)c1nc(N)nc(CSc2ccccn2)n1`, the inhibition was 0.24%. Compound `CCc1ccc(C2=CC(=O)CC(C)(C)C2=O)cc1` has an inhibition of 0.09%. In the case of `CC1CC(=NNC(=O)C2COc3ccccc3O2)CC(C)(C)C1` (configuration not stated), the inhibition is reported as -0.12%. `CC(=O)C(C)n1cnc2scc(-c3ccc(C)cc3)c2c1=O` (configuration not stated) gave an inhibition of 0.23%. `O=C(NCc1ccccc1)[C@@H]1CCCN1C(=O)[C@H]1CCCN1C(=O)c1cccc(Cl)c1` showed an inhibition of -0.24%. `CCN1CCCC1CNC(=O)c1cc2cc(OC)c(OC)cc2[nH]1` (configuration not stated) showed an inhibition of 2.2%. `Cc1ccc(S(=O)(=O)N(C)c2ccc(OCC(=O)NC3=NCCS3)cc2)cc1` gave an inhibition of -0.97%. With `Cc1c(C)n2c(SCC(=O)N3CCCC3)nnc2[nH]c1=O` the inhibition was -0.57%. In the case of `Nc1ccn([C@@H]2O[C@H](C(=O)N[C@H]3CCCCNC3=O)[C@@H](O)[C@H]2O)c(=O)n1`, the inhibition is reported as -0.17%. `Cc1cc(C)nc(N2C(=O)CC(Cc3ccccc3)C2=O)n1` (configuration not stated) gave an inhibition of -1.66%. In the case of `CCOc1ccc(/C=C(/C#N)c2nnc(N3CCOCC3)n2-c2ccccc2)cc1OC`, the inhibition is reported as 6.28% (active). In the case of `O=C(CNC(=O)C1COc2ccccc2O1)N/N=C/c1cc(Br)c(O)c(Br)c1` (configuration not stated), the inhibition is reported as 4.96% (active). In the case of `COc1ccccc1/C=C1\SC(=O)N(CCC(=O)N(C)C2CCS(=O)(=O)C2)C1=O` (configuration not stated), the inhibition is reported as 1.66%. `CCOc1cc(/C=N/NC(=O)c2ccc(CSc3nncn3C)cc2)ccc1OCC(=O)N1CCOCC1` was tested, and the inhibition was 4.92% (active). For `Cc1noc(C)c1COc1ccc2ccc(=O)oc2c1`, the inhibition was 1.22%. `CCCCNC(=O)C(C)N(CCN(C)C)C(=O)CCCCCN1C(=O)NC(c2ccc(Cl)cc2)C(C(=O)OCc2ccccc2)=C1C` (configuration not stated) showed an inhibition of 1.77%. `COc1ccccc1CNS(=O)(=O)c1cc2c3c(c1)CCC(=O)N3CCC2` gave an inhibition of 0.88%.
